Sfp inh: Sfp phosphopantetheinyl transferase inhibition; Biochemical Sfp PPTase activity, qHTS; Potency, µM, without a hit: largest response in the series, negative = inhibition, usual class: inhibitors; 310,000 compounds, 3.5% hits; AID 1490; Q9F4F7;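 further: the enzyme is Sfp with the accession as filed and its product quenches rhodamine fluorescence; 0% = enzyme reaction without inhibitor and -100% = no enzyme wells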
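After 15 min at room temperature with compound, 15 nM Sfp received 5 uM rhodamine-CoA plus 12.5 uM BHQ-2-ybbR (50 mM Hepes pH 7.6, 10 mM MgCl2). Rate came from the fluorescence difference over 30 min, ex 525/em 598 nm.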
G9a block: G9a (human) methyltransferase inhibition; G9a H3K9 monomethylation, AlphaScreen, 2 h; 350,000 compounds, 8.8% hits; Potency, µM (titrated, usually from 102 µM), for inactives: top-dose activity, negative = inhibition, hits mostly inhibitors; further: on the % scale 0 is the no-effect control and ±100 the full control effect; nearly all actives have a fitted effect of over 75% in size
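Readings reflect AlphaScreen signal from monomethyl-H3K9 antibody detection. HMT at 20 nM; substrate b-H3K9 500 nM; cofactor SAM 20 uM; 2 h RT reaction; compounds tested as titrations in qHTS with 15 min preincubation.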
HP1b chromo inh: HP1-beta chromodomain-methylated histone interaction inhibition; AID 540317; AlphaScreen HP1-beta / biotin-H3K9me3 peptide binding; P83916; Potency, µM (doses to about 114 µM), without a hit: top-dose activity change, negative = inhibition, actives largely listed as inhibitors; 390,000 compounds, 0.56% hits; further: nearly all actives have a fitted effect of over 70% in size
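AlphaScreen: HP1-beta (50 nM) preformed 30 min with biotin-H3(1-18)K9me3 peptide (50 nM) in PBS pH 7.4, 0.01% Tween-20. Compound added for 30 min at RT, then streptavidin donor/nickel chelate acceptor beads (10 ug/mL) for 30 min.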
L3MBTL1 inh: L3MBTL1 (human) inhibition | AID 485360 | Potency, µM (highest dose often 57.1 µM), for inactives: at the highest dose activity, negative = inhibition, usual class: inhibitors | AlphaScreen L3MBTL1–H3K9me1 peptide binding | 230,000 compounds, 0.66% hits; further: on the % scale 0 is the no-effect control and ±100 the full control effect; nearly all actives have a fitted effect of over 60% in size
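First, the protein-peptide complex forms for 30 min at room temperature (L3MBTL1 50 nM, biotinylated H3K9me1 peptide 75 nM). Next, compounds are pin-transferred and incubated 30 min. Finally, AlphaScreen beads are added and read after 30 min.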
JMJD2A Tudor: blocks the human JMJD2A Tudor domain. AID 504339. 390,000 compounds, 4.4% hits. AlphaScreen JMJD2A-Tudor / H3K4me3 peptide binding. Potency, µM (top dose mostly 114 µM), for inactives: top-dose activity change, negative = inhibition, usual class: inhibitors; further: on the % scale 0 is the no-effect control and ±100 the full control effect; nearly all actives have a fitted effect of over 50% in size
BAZ2B inh: inhibitors of human BAZ2B bromodomain; Q9UIF8; AlphaScreen BAZ2B-H3K14Ac peptide displacement; Potency, µM (top dose mostly 114 µM), without a hit: at the highest dose activity change, negative = inhibition, hits mostly inhibitors; 360,000 compounds, 4.4% hits; further: on the % scale 0 is the no-effect control and ±100 the full control effect; nearly all actives have a fitted effect of over 60% in size
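Multi-concentration screen (max 110 uM) measuring displacement of acetylated histone H3 peptide from BAZ2B by AlphaScreen, using 50 nM protein, 50 nM peptide and 10 ug/mL streptavidin donor plus Ni-chelate acceptor beads.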
Starred values were filed as active, the others as inactive; ? = inconclusive; . = no result given; [ ] = remark or other dose. A selection: hits, their analogues and other compounds. The true share with any hit is near 12%. The call rests on the fitted dose curve; in most records, active means well fitted curve in the direction sought with a large enough effect; inconclusive means small, poorly fitted or top-dose-only effect, or another doubt; inactive means no such curve, though single readings can be large; an effect the other way counts as inactive or inconclusive. Potency means the concentration at half of the fitted maximal effect.

SMILES	Sfp inh	G9a block	HP1b chromo inh	L3MBTL1 inh	JMJD2A Tudor	BAZ2B inh
Oc1ccc(NCc2cccs2)cc1	?	40µM*	?	?	-33%	?
O=C(Nc1ccccc1)c1ccc(-c2ccccc2Cl)o1	11%	50µM*	25%	7%	8%	-4%
c1cc2cn[nH]c2cc1NC1CCCCCC1	45µM*	4.5µM*	-3%	-16%	?	?
CCN(CC)C(=O)CSc1nc(N)c(C#N)c(-c2cccs2)c1C#N	5%	14%[59 µM]	39%	-7%	0%	-2%
Cc1ccc(C2C(C(=O)c3cc4ccccc4o3)=C(O)C(=O)N2CCN2CCOCC2)o1 (stereo not drawn)	50µM*	?	10%	-2%	89µM*	?
CCc1cc2c(nc1CC)CCN(CC/C(C)=N/OC[C@H]1O[C@H](c3ccccc3)C=C[C@@H]1Oc1ccc(OC)cc1)C2	-5%	45µM*	.	-1%	.	?
O=C(O)c1cccnc1Cl	11%	?	56%	7%	-2%	?
COc1ccc(N2CCN(C(=O)Nc3cccc(C(F)(F)F)c3)CC2)cc1	7%	13µM*	-11%	.	?	?
CCCOc1ccc(C2C(C(=O)c3ccco3)=C(O)C(=O)N2CCN2CCOCC2)cc1OC (stereo not drawn)	-5%	?	.	1%	.	-11%
CCSc1ncc(/C=N/Nc2ccc([N+](=O)[O-])cc2)n1C	-9%	?	2%	3%	8%	-8%
COc1ccccc1-c1nnc(C2CCN(S(=O)(=O)c3ccccc3[N+](=O)[O-])CC2)o1	-13%	40µM*	18%	.	-32%	-17%
CCCn1c2c(c(=N)c3c1CCC3)CCC2	0%	50µM*	7%	-10%	-6%	?
CCN(CC)CCN1C(=O)C(=O)/C(=C(/O)c2ccc(C)cc2)C1c1ccncc1 (stereo not drawn)	0%	2%[12.7 µM]	.	-4%[11.4 µM]	.	12%
Clc1ccc(OCc2nnc(SCCN3CCCCC3)n2Cc2ccco2)cc1	25µM*	?	13%	.	?	89µM*
Cc1ccc(/C=C/c2onc(C)c2S(=O)(=O)N2CCC(C(=O)Nc3ccc(OC(F)(F)F)cc3)CC2)cc1	.	7%[59 µM]	5%[57 µM]	.	-21%	-5%
O=C(NNC(=S)NC(=O)c1ccccc1[N+](=O)[O-])c1ccccc1[N+](=O)[O-]	-2%	?	4%	.	-8%	-5%
Cc1ccc(NC(=O)CN2C(=O)NC3(CCCc4ccccc43)C2=O)c(C)c1 (stereo not drawn)	.	?	33%	8%	-10%	-2%
Cc1cccc(OCC(=O)Nc2ccc3c(c2)nc(CCN2CCN(c4ccccn4)CC2)n3C)c1	9%	.	10%	.	?	?
Cc1ccc(C)c(N2CCN(C(=O)CCc3nc(-c4cccc(Cl)c4)no3)CC2)c1	.	.	104%	13%	7%	.
CC(/C=N/Nc1nc(C)cc(C)n1)=C\c1ccc(C(C)C)cc1	6%	40µM*	?	-5%	-25%	-37%
Cc1c(C(=O)CN2CCN(c3ccccc3)CC2)c2ccccc2n1C	-4%	?	50%	.	-30%	?
CN=C1C([N+](=O)[O-])=CC=C2C1=NC1(CCCCC1)N2O	8.9µM*	?	-25%	-17%	-25%	?
O=C(CSc1ncn[nH]1)Nc1ccc(Cl)c(S(=O)(=O)N2CCOCC2)c1	11%	50µM*	61%	.	-19%	.
O=C(NNC(=S)Nc1ccccc1)Nc1ccccc1	7.1µM*	.	17%	2%	-16%	-24%
CCCc1nnc(SCC(=O)N2CCCC2)n1Cc1ccco1	14%	-2%	18%	-9%	-9%	-31%
SMILES	Sfp inh	G9a block	HP1b chromo inh	L3MBTL1 inh	JMJD2A Tudor	BAZ2B inh
Cc1ccc(C)n1-n1c(C)nc2sc(-c3ccccc3)cc2c1=O	-2%	14µM*	-22%	-19%	?	?
Cn1c(CNC2CCCCC2)c(C#N)c2ccccc21	6%	15%	44%	9%	8%	2%
NC(=O)CC(NC(=O)c1cccc(Br)c1)c1ccc(NC2CCN(Cc3ccccc3)CC2)c([N+](=O)[O-])c1 (stereo not drawn)	12%	50µM*	-11%	-6%	?	?
Cc1ccc(C(=O)c2ccc([N+](=O)[O-])cc2)cc1	3%	?	-10%	.	-35%	?
O=C(Nc1nnc(C2CC2)o1)c1ccc(S(=O)(=O)N2CCCCC2)cc1	18%	17%	46%	.	?	56µM*
Cc1[nH]c(-c2ccc(F)cc2)cc1C(=O)N1CCN(c2ccccc2)CC1	5%	50µM*	-29%	.	56µM*	?
CCN(CC)c1ccc(-c2sc(Nc3ccccc3)n[n+]2-c2ccc(F)cc2)cc1	56µM*	45µM*	-13%	-9%	56µM*	28µM*
O=C(NCc1ccc(F)cc1)C(=O)Nc1ccc2nc3n(c(=O)c2c1)CCCCC3	.	0%[59 µM]	35%	.	1%	-1%
CCc1ccc(Nc2n[n+](-c3ccccc3)c(-c3ccc(N(CC)CC)cc3)s2)cc1	50µM*	13µM*	?	-12%	40µM*	40µM*
O=C(NNc1c2ccccc2nc2ccccc12)c1ccccc1Cl	7%	26%	28%	-2%	-3%	-33%
CCOC(=O)CSC(=S)NC(=O)c1ccc(OC)cc1	-12%	?	24%	7%	?	-1%
COCCn1c(=O)c(-c2ccccc2)nc2cnc(N3CCN(C)CC3)nc21	9%	-1%[0.501 µM]	.	.	.	.
CC(=O)c1cccc(NC(=O)C2CCCN(C(=O)c3cnn(-c4ccccc4)c3-n3cccc3)C2)c1 (stereo not drawn)	.	1%[59 µM]	33%	.	-16%	-31%
O=C(COC(=O)Cc1ccsc1)Nc1ccc(Cl)c(S(=O)(=O)N2CCOCC2)c1	2%	-15%[59 µM]	39%	-7%	-7%	-25%
COc1ccccc1-n1c(CCC(=O)O)ccc1-c1ccccc1	8%	13%	12%	-1%	-27%	?
COc1cc(C2SCC(=O)N2CCN2CCCCC2)ccc1O (stereo not drawn)	24%	50µM*	31%	-1%	-1%	-14%
COc1ccc(-c2nnc(C3CCN(S(=O)(=O)c4ccccc4)CC3)o2)cc1	-15%	40µM*	34%	2%	-12%	-2%
Cc1c(NC(=O)COC(=O)c2cccn2C)c(=O)n(-c2ccccc2)n1C	.	.	18%[57 µM]	0%	-8%	.
CN(c1ccc(Cl)cc1)S(=O)(=O)c1nnc(NC(=O)C2CCCCC2)s1	.	2%[59 µM]	51%	.	-12%	5%

Source: PubChem (National Center for Advancing Translational Sciences (NCATS))
